From PubChem BioAssay (NCI)
This is part of a sample that, as a whole, favours compounds with a hit. Of some 79,000 tested, about 15% had one in any assay. Values without a mark were called inactive. Active and inactive are the calls of the source. Cut-off read from the data, not from the text of the source: active = growth inhibition above about 70%; inactive = the rest.

experiment: NCI Yeast Anticancer Drug Screen. Data for the mec2-1 strain (AID 157); settings: S. cerevisiae mec2-1 strain, at 50.0 µM, active compounds read high
Description: Growth inhibition of yeast strains with defined genetic alterations is measured as a screen for potential anti-cancer activity. Selected strains with alterations in DNA damage repair or cell cycle control were exposed to compounds and growth inhibition was measured relative to vehicle treated controls. The strain used in this assay is mec2-1

Structure (SMILES)	growth inhibition
Cc1ccc(C(=O)c2ccccc2C(=O)O)cc1C	-4.35%
CCOC(=O)c1nnc(-c2ccccc2)nc1Cl	3.45%
NC(=S)N/N=C/c1ccc(OC(=O)Cc2ccccc2)cn1	-6.6%
O=C(O)C(CCc1ccccn1)c1ccccc1 (stereo not given)	-26.2%
O=C(Cc1ccccc1)Nc1ccccc1Cl	0.35%
Cc1cc(-c2ccccc2)n(C(C(=O)c2ccccc2)c2ccccc2)n1 (stereo not given)	-10.4%
O=C(Nc1ccccc1)c1cccn1-c1ccccc1	-13.1%
Cc1c(NC(=O)Nc2c(Cl)cccc2Cl)c(=O)n(-c2ccccc2)n1C	-36.3%
CCN(CC)c1ccc(N=C2C=C(C(=O)Nc3ccccc3)C(=O)c3ccccc32)cc1	-40.3%
CC1=C(/C=C/Cl)CC(Cl)C(C)(Cl)C1 (stereo not given)	-10.4%
O=C(O)C(Cc1ccccc1)N1C(=O)c2ccccc2C1=O (stereo not given)	-17.5%
CCCCCCC(=O)/C=C/c1ccc(OC)cc1	-6.55%
Oc1ccccc1/C=N/n1cnnc1	12.2%
CCOC(=O)c1c(SC(=O)c2ccc(C(C)(C)C)cc2)n(-c2ccccc2)c(=S)n(-c2ccccc2)c1=O	0.55%
CCOC1NC(/N=C/c2ccc(OC)cc2)=C(C#N)C1C#N (stereo not given)	-6.7%
O=C1CCC(C(=O)O)N1 (stereo not given)	4.7%
CCOC(=O)CNC1C(NC(C)=O)C(OC)OC2COC(c3ccccc3)OC21 (stereo not given)	6.6%
CCCCCCCCCCCCCCCCS(=O)(=O)N/N=C/c1ccc(N(C)C)cc1	13.3%
CC(C)Oc1c(N(C)CCO)c2cc(Cl)ccc2oc1=O	12.4%
O=C1c2ccccc2-c2cc(F)ccc21	-10.4%

Structure (SMILES)	growth inhibition
O=C1OC2C(I)C3C(C4CCCCC4)C1C23 (stereo not given)	-3.85%
CC(=O)OC1CCC2(C)C(=CCC3C2CCC2(C)C3CC(Br)C2(O)C(C)=O)C1 (stereo not given)	24.1%
Nc1ncc2ncn(CCO)c2n1	-15.4%
Cn1c(=O)c2[nH]c(C(=O)O)nc2n(C)c1=O	-2.35%
COC(=O)Nc1cccc(-c2nc3ccc(NC(=O)OC)cc3c(=O)n2-c2ccccc2)c1	-16.9%
O=S1(=O)CC(O)C(Br)C1 (stereo not given)	24.1%
COc1ccc(OC)c(/C=C/C(=O)NC(CO)CSCSC)c1 (stereo not given)	4.75%
CCOC(=O)CNC(=O)C(CCSCc1ccccc1)NC(=O)OCc1ccccc1 (stereo not given)	6.55%
O=C(Nc1ccccc1)C(=O)Nc1ccccc1	-18.1%
COc1cc2c(cc1OC)C1C(=O)c3c(O)cc4c(c3OC1CO2)C=CC(C)(C)O4 (stereo not given)	10.3%
CC(C)CCOC(=O)NC(Nc1ccc(F)cc1)(C(F)(F)F)C(F)(F)F	-15.9%
Cc1ccc(C2(C#N)CCCC2)cc1	-1%
CCC=Nc1ccccc1CO	8.5%
O=[N+]([O-])c1ccc(/C=C(/c2ccc([N+](=O)[O-])o2)S(=O)(=O)C(Cl)(Cl)Cl)cc1	97.2% (active)
COC1CC(NC(C)=O)C(OC(C)=O)C(C)O1 (stereo not given)	-9.6%
O=[N+]([O-])c1cc(F)cc(F)c1Nc1ccccc1	-11.4%
CCCCCCCCCCCC(=O)OCC1OC(n2cc(F)c(=O)[nH]c2=O)C(NC(=O)OCc2ccccc2)C(O)C1O (stereo not given)	5.85%
O=C(O)c1ccccc1CC(C(=O)O)C(=O)O	4.05%
[N-]=[N+]=NS(=O)(=O)CCc1ccc(Cl)cc1	-3.95%
C[N+](C)(N)Cc1csc(-c2ccc(Cl)cc2)n1	-39.3%
